Experimental findings from PubChem BioAssay (NCATS) are described below.

“And” between values parts separate entries of the source, which are not always exact repeats. Identical values can stand only once. Records with an inconclusive call do not appear. The source made the active and inactive calls. Calls follow the shape of the dose curve; as a rule, active = well fitted inhibition curve with a large enough effect in the signal ratio, with a control signal flat (not every such curve was filed as active); inconclusive = small, poorly fitted or top-dose-only effect, or effect the other way, or a change in a side signal; inactive = no such curve, though single readings can be large or run the other way; the % refers to the signal ratio.
% is scaled to controls: 0 for no effect and ±100 for the full control effect.

Sequence of Retinoic acid receptor RXR-alpha (Homo sapiens) (P19793 whole entry, looked up): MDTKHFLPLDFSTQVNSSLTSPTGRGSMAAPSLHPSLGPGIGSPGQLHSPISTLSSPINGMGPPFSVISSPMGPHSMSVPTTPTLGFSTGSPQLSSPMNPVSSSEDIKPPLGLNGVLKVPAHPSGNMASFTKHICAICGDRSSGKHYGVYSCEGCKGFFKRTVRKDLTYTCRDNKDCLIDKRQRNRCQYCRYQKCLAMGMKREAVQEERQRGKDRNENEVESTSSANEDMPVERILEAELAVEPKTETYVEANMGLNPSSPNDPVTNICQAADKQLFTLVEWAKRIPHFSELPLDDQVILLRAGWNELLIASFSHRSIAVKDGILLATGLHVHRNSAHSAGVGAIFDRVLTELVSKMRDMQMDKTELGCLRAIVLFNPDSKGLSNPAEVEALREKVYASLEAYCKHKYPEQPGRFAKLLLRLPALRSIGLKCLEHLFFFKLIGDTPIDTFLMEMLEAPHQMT

The target of this test is Retinoic acid receptor RXR-alpha (Homo sapiens) (UniProt P19793). The test is described as follows: qHTS assay for small molecule antagonists of retinoid X receptor alpha signaling (AID 588546). As to conditions: HEK293T RXRa-UAS-bla, beta-lactamase ratio, antagonist mode. The source says:
NIH Chemical Genomics Center [NCGC] U.S. Environmental Protection Agency [EPA] National Institutes of Environmental Health Sciences [NIEHS] National Toxicology Program [NTP] NCGC Assay Overview The Retinoid X receptor (RXR), a nuclear hormone receptor is expressed in liver, spleen, placenta, epidermis, central nervous system. These receptors are able to form homo and heterodimers with other nuclear receptors and due to this heterodimerizing ability, RXR functions as master regulators producing diverse physiological effects. Three subtypes of RXR exist; alpha, beta and gamma. Retinoid X receptor alpha (RXR-alpha) has potential roles in metabolic signaling pathways, skin alopecia, dermal cysts, cardiac development, insulin sensitization etc. Therefore screening environmental chemicals on RXR-alpha signaling can be used for the studies focused on such therapeutic applications.
NCGC Assay Protocol Summary Using a beta-lactamase reporter-gene under control of Retinoid X receptor--alpha (RXR-alpha) response element, a cell-based assay [GeneBLAzer (RXR-alpha -UAS-bla assay developed by Invitrogen] was used to measure RXR-alpha ligands signaling. GeneBLAzer RXR-alpha -UAS-bla HEK293T cells were used with assay medium containing 2% charcoal-stripped FBS. The assay was performed in clear bottom black Greiner 1536-well plates. Library compounds were measured for their ability to inhibit the reporter gene activity. Compounds were screened in a titration series in 1536-well format. The fluorescence intensity (405 nm excitation, 460/530 nm emission) was measured using an EnVision plate reader. Data was normalized relative to 9-cis-retinoic acid control (500 nM, 100%), and DMSO only wells (basal, 0%). Concentration-response titration points for each compound were fitted to the Hill equation yielding concentrations of half-maximal inhibition (IC50) and maximal response (efficacy) values. qHTS protocol for RXR-alpha beta-lactamase assay in antagonist mode [Step] [Parameter] [Value] [Description] 1. Reagent; 5 uL; 2500 cells/well 2. Incubation; 37 C for 4 hrs 3. Compounds; 23 nL; 0.59 nM to 92 uM 4. Controls (DMSO); 23 nL 5. Agonist (Stimulator); 1uL; 9-cis-retinoic acid at 500 nM and 100 nM final concentrations 6. Incubation; 37 C for 18 hrs 7. Detection reagent; 1 uL of CCF4-dye 8. Incubation; RT for 2 hrs 9. Detection; Fluorescence; Envision plate reader
With `C=C(C)C1CC=C(C)C(O)C1` (stereo not given), the max response was 5.08% (inactive).
Consider `COc1ccc(/C=C/c2cc(OC)cc(=O)o2)cc1`, for which the max response is -3.53% (inactive).
As to `C=CC(=C)CCC=C(C)C`, the max response was 7.13% (inactive).
The same measure for `CC(=O)OC/C=C(\C)CCC=C(C)C`: 5.08% (inactive) and 4.69% (inactive); for `Nc1ccc(S(=O)(=O)O)cc1`: -17.1% (inactive); for `C[Si](C)(C)O[Si](C)(C)O[Si](C)(C)C`: -6.04% (inactive).
The figure for `c1ccc2c(c1)c1cccc3ccc4cccc2c4c31` is -6.5% (inactive) and -1.07% (inactive); for `S=C1NC=NC2N=CNC12` (stereo not given) it is -10.4% (inactive).
The same measure for `Clc1cc(Cl)c(Cl)c(Cl)c1Cl`: -0.48% (inactive) and -22.2% (inactive).
As for `CC1=C2[C@H](/C=C(\C)C(=O)O)CC[C@@H](C)[C@H]2CC1`, the max response is -25.2% (inactive).
The same measure for `c1ccc2c(c1)[nH]c1ccccc12`: 0.549% (inactive) and -19.1% (inactive).
Turning to `ClCCCl`, the max response is -2.31% (inactive) and -1.04% (inactive) and -10.6% (inactive).
As for `O=C1c2ccccc2C(=O)C1c1ccc2ccccc2n1`, the max response is -20% (inactive).
Take `CCCCCCCCCCCC(=O)O`: the max response is -14.3% (inactive) and -10.1% (inactive).
Take `O=S(=O)(O)c1ccccc1`: the max response is -0.701% (inactive).
The figure for `CCO[Si](CCCN)(OCC)OCC` is 16.1% (inactive) and 0.599% (inactive); for `Cc1ccc([N+](=O)[O-])c(C)c1` it is -1.42% (inactive) and 0.976% (inactive); for `CCCCCCCCO` it is 1.87% (inactive) and 1.57% (inactive) and -7.12% (inactive).
The figure for `OCCNCCO` is -2.15% (inactive) and -2.6% (inactive); for `CC1(C)S[C@@H]2[C@H](NC(=O)COc3ccccc3)C(=O)N2[C@H]1C(=O)O` it is 2.91% (inactive); for `O=[N+]([O-])c1cccc(Cl)c1Cl` it is 13.3% (inactive) and -13.6% (inactive).
The figure for `CCO` is -6.86% (inactive); for `CCCCCCCCCCCCCC(=O)O` it is -6.83% (inactive) and -2.87% (inactive); for `COc1ccc2nc(N)sc2c1` it is 1.97% (inactive) and 2.53% (inactive).
With `COC(=O)CCCCC(=O)OC`, the max response was -2.55% (inactive) and -9.27% (inactive) and -5.71% (inactive).
The figure for `CN(C)CCCCCCN(C)C` is 23.1% (inactive).
As to `CCCN(CCC)C(=O)SCC`, the max response was 13.3% (inactive) and -9.15% (inactive).
Turning to `COCC(=O)O`, the max response was 8.65% (inactive) and -6.69% (inactive).
The same measure for `O=C(O)c1ccccc1C(c1ccc(O)cc1)c1ccc(O)cc1`: 6.9% (inactive) and 9.98% (inactive).
Regarding `C=CCc1ccc(OC)c(OC)c1`, the max response was 9.84% (inactive) and -24.7% (inactive).
With `C=CCOC(=O)c1ccccc1C(=O)OCC=C`, the max response was -2.1% (inactive) and -17.2% (inactive).
For `Cc1cccc([N+](=O)[O-])c1C`, the max response is -8.9% (inactive) and -18.4% (inactive).
The figure for `C[C@H](CCC(=O)O)[C@H]1CC[C@H]2[C@@H]3CC[C@@H]4C[C@H](O)CC[C@]4(C)[C@H]3CC[C@]12C` is -5.6% (inactive) and -21.5% (inactive); for `C1OCOCO1` it is 38.1% (inactive); for `C=Cc1ccccc1Cl` it is -6.96% (inactive).
`Cc1ccccc1C`: the max response was 24.2% (inactive) and -2.36% (inactive).
The figure for `O=C(/C=C/c1ccc(O)c(O)c1)O[C@@H](C(=O)O)[C@@H](OC(=O)/C=C/c1ccc(O)c(O)c1)C(=O)O` is 13% (inactive).
The figure for `CC12CCC(CC1=O)C2(C)C` (stereo not given) is 4.29% (inactive) and -7.42% (inactive); for `O=C(O)c1ccccc1` it is -3.53% (inactive); for `COc1cc(/C=C/c2ccccc2)oc(=O)c1` it is -7.15% (inactive).
